Screen size: about 5,500 compounds; about 2,000 (36%) were called active. About 18% were inconclusive and are not listed. Cut-off read from the data, not from the text of the source: active = normalized growth mostly below about 0.91 (no sharp cut-off); inconclusive = no clear call, values can overlap the other calls; inactive = mostly above about 0.92. Some of the results follow.
Experiment: chemical genetic growth profiling, strain panel (AID 1159580);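 note: tested at 20 µM; growth read once vehicle control cultures reached saturation at 30 °C; 1 = growth at the plate median or of vehicle wells; lower values mean less growth of the strain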
Details: growth OD

Measured: normalized growth

CNC[C@H](O)c1cccc(O)c1
inactive: S. cerevisiae deletion strains, locus YKL009W, strain mrt4, hits give low values 1 | S. cerevisiae deletion strains, locus YKL068W, hits give low values 1.01 | S. cerevisiae deletion strains, locus YKL085W, strain MDH1 (second series), hits give low values 1.01 | S. cerevisiae deletion strains, locus YKL085W, strain MDH1, hits give low values 1.01 | S. cerevisiae deletion strains, locus YKL160W, strain elf1, hits give low values 0.963 | S. cerevisiae deletion strains, locus YKL190W, strain CNB1, hits give low values 1 | S. cerevisiae deletion strains, locus YKR001C, strain vps1, hits give low values 1.02 | S. cerevisiae deletion strains, locus YKR026C, strain gcn3, hits give low values 0.99 | S. cerevisiae deletion strains, locus YKR091W, strain srl3, hits give low values 0.962 | S. cerevisiae deletion strains, locus YLL001W, strain dnm1, hits give low values 0.962 | S. cerevisiae deletion strains, locus YLL026W, hits give low values 0.977 | S. cerevisiae deletion strains, locus YLL041C, strain sdh2, hits give low values 0.985 | S. cerevisiae deletion strains, locus YLR027C, strain aat2, hits give low values 0.974 | S. cerevisiae deletion strains, locus YLR039C, strain RIC1, hits give low values 1.03 | S. cerevisiae deletion strains, locus YLR058C, strain SHM2, hits give low values 1.01 | S. cerevisiae deletion strains, locus YLR102C, strain apc9, hits give low values 1.01 | S. cerevisiae deletion strains, locus YLR113W, strain HOG1, hits give low values 1 | S. cerevisiae deletion strains, locus YLR221C, strain rsa3, hits give low values 0.987 | S. cerevisiae deletion strains, locus YLR258W, strain gsy2, hits give low values 0.986 | S. cerevisiae deletion strains, locus YLR262C, strain YPT6 (second series), hits give low values 0.969 | S. cerevisiae deletion strains, locus YLR262C, strain YPT6, hits give low values 1.03 | S. cerevisiae deletion strains, locus YLR268W, strain sec22, hits give low values 1.02 | S. cerevisiae deletion strains, locus YLR320W, strain mms22, hits give low values 0.964 | S. cerevisiae deletion strains, locus YLR330W, strain CHS5, hits give low values 1.01 | S. cerevisiae deletion strains, locus YLR342W, strain FKS1 (second series), hits give low values 0.994 | S. cerevisiae deletion strains, locus YLR342W, strain FKS1, hits give low values 0.963 | S. cerevisiae deletion strains, locus YLR357W, strain rsc2, hits give low values 0.906 | S. cerevisiae deletion strains, locus YLR370C, strain arc18, hits give low values 0.991 | S. cerevisiae deletion strains, locus YLR371W, strain rom2, hits give low values 1.01 | S. cerevisiae deletion strains, locus YLR384C, strain iki3, hits give low values 0.979 | S. cerevisiae deletion strains, locus YLR418C, strain cdc73, hits give low values 1.02 | S. cerevisiae deletion strains, locus YML016C, strain PPZ1, hits give low values 1.01 | S. cerevisiae deletion strains, locus YML032C, strain rad52, hits give low values 1.02 | S. cerevisiae deletion strains, locus YML120C, strain ndi1, hits give low values 0.979 | S. cerevisiae deletion strains, locus YML124C, strain tub3, hits give low values 1.02 | S. cerevisiae deletion strains, locus YMR058W, strain fet3, hits give low values 0.971 | S. cerevisiae deletion strains, locus YMR078C, strain ctf18, hits give low values 1.01 | S. cerevisiae deletion strains, locus YMR125W, strain sto1, hits give low values 0.995 | S. cerevisiae deletion strains, locus YMR129W, hits give low values 0.988 | S. cerevisiae deletion strains, locus YMR205C, strain PFK2, hits give low values 0.965 | S. cerevisiae deletion strains, locus YMR223W, strain ubp8, hits give low values 1.01 | S. cerevisiae deletion strains, locus YMR231W, strain pep5, hits give low values 0.982 | S. cerevisiae deletion strains, locus YMR263W, strain SAP30, hits give low values 1.01 | S. cerevisiae deletion strains, locus YMR307W, strain GAS1, hits give low values 1.02 | S. cerevisiae deletion strains, locus YNL067W, strain RPL9B, hits give low values 1 | S. cerevisiae deletion strains, locus YNL071W, strain lat1, hits give low values 0.998 | S. cerevisiae deletion strains, locus YNL128W, strain TEP1, hits give low values 1.01 | S. cerevisiae deletion strains, locus YNL153C, strain GIM3, hits give low values 1.01 | S. cerevisiae deletion strains, locus YNL183C, strain NPR1, hits give low values 0.975 | S. cerevisiae deletion strains, locus YNL209W, strain ssb2, hits give low values 0.991 | S. cerevisiae deletion strains, locus YNL233W, strain BNI4, hits give low values 1.01 | S. cerevisiae deletion strains, locus YNL248C, strain rpa49, hits give low values 0.988 | S. cerevisiae deletion strains, locus YNL250W, strain rad50, hits give low values 1.02 | S. cerevisiae deletion strains, locus YNL271C, strain bni1, hits give low values 1.02 | S. cerevisiae deletion strains, locus YNL298W, strain CLA4, hits give low values 1.03 | S. cerevisiae deletion strains, locus YNL307C, strain MCK1, hits give low values 1.02 | S. cerevisiae deletion strains, locus YNL322C, strain KRE1 (second series), hits give low values 0.976 | S. cerevisiae deletion strains, locus YNL322C, strain KRE1, hits give low values 1 | S. cerevisiae deletion strains, locus YNR049C, strain mso1, hits give low values 0.993 | S. cerevisiae deletion strains, locus YNR052C, strain pop2, hits give low values 1.02 | S. cerevisiae deletion strains, locus YOL006C, strain TOP1, hits give low values 1.05 | S. cerevisiae deletion strains, locus YOL012C, strain htz1 0.81 | S. cerevisiae deletion strains, locus YOL147C, strain pex11, hits give low values 1.02 | S. cerevisiae deletion strains, locus YOR001W, strain rrp6, hits give low values 0.977 | S. cerevisiae deletion strains, locus YOR061W, strain CKA2, hits give low values 1.01 | S. cerevisiae deletion strains, locus YOR069W, strain VPS5, hits give low values 1.01 | S. cerevisiae deletion strains, locus YOR070C, strain gyp1, hits give low values 0.994 | S. cerevisiae deletion strains, locus YOR080W, strain dia2, hits give low values 0.98 | S. cerevisiae deletion strains, locus YOR083W, strain WHI5, hits give low values 0.953 | S. cerevisiae deletion strains, locus YOR106W, strain vam3, hits give low values 0.98 | S. cerevisiae deletion strains, locus YOR136W, strain idh2, hits give low values 1.02 | S. cerevisiae deletion strains, locus YOR144C, strain elg1, hits give low values 1.01 | S. cerevisiae deletion strains, locus YOR184W, strain ser1, hits give low values 1.04 | S. cerevisiae deletion strains, locus YOR231W, strain MKK1, hits give low values 1 | S. cerevisiae deletion strains, locus YOR265W, strain rbl2, hits give low values 0.989 | S. cerevisiae deletion strains, locus YOR270C, strain vph1, hits give low values 1 | S. cerevisiae deletion strains, locus YOR290C, strain snf2, hits give low values 0.993 | S. cerevisiae deletion strains, locus YOR316C, strain cot1, hits give low values 1.02 | S. cerevisiae deletion strains, locus YPL051W, strain arl3, hits give low values 0.973 | S. cerevisiae deletion strains, locus YPL055C, strain LGE1, hits give low values 1.01 | S. cerevisiae deletion strains, locus YPL078C, strain atp4, hits give low values 0.966 | S. cerevisiae deletion strains, locus YPL106C, strain sse1, hits give low values 0.95 | S. cerevisiae deletion strains, locus YPL240C, strain hsp82, hits give low values 0.982 | S. cerevisiae deletion strains, locus YPL241C, strain CIN2, hits give low values 1.01 | S. cerevisiae deletion strains, locus YPL256C, strain CLN2, hits give low values 1.01 | S. cerevisiae deletion strains, locus YPR119W, strain clb2, hits give low values 1.01 | S. cerevisiae deletion strains, locus YPR141C, strain kar3, hits give low values 1.02 | S. cerevisiae deletion strains, locus YPR163C, strain tif3, hits give low values 1.02 | S. cerevisiae deletion strains, locus YPR167C, strain met16, hits give low values 1.02 | S. cerevisiae deletion strains, strain wtn01, hits give low values 1.01 | S. cerevisiae strains, strain wild type, hits give low values 1.01

Reference: PubChem BioAssay AID1159580 (chemical genetic matrix, 2015)
